Screens (PubChem)
Only some compounds are listed: those with a hit (about 1.6% of all), similar ones and a draw of the others.
IMPase cell inh: membrane-permeable compound that blocks inositol monophosphatase; 120,000 tested, under 10 active; inhibition (IP1 accumulation), % at 46.1 µM; P97697; CHO-M1 cells, IP1 accumulation, HTRF TR-FRET ratio; active means well fitted curve in the direction sought with a large enough effect in the signal ratio, not every such curve was filed as active; inconclusive means small, poorly fitted or top-dose-only effect, or a change in a side signal; inactive means no such curve, though single readings can be large or run the other way; the % refers to the signal ratio;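 further: cells stimulated with carbachol in lithium chloride buffer; plate controls were DMSO basal wells for no effect and reference inhibitor wells for full effect; higher means more IMPase inhibition seen as more IP1 and lower FRET ratio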
Target sequence (P97697 whole entry, looked up): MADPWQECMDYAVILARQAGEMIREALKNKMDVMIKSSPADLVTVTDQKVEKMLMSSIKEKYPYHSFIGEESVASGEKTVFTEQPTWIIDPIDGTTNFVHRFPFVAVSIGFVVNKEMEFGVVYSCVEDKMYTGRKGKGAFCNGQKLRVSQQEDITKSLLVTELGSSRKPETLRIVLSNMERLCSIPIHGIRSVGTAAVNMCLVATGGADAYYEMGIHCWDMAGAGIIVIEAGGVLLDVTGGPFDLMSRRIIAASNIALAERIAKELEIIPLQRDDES
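Seeded CHO-M1 cells were dosed with compound at up to 46 uM, stimulated with carbachol for 30 min, then lysed in IP-One detection reagents. Higher IP1 lowers the TR-FRET signal.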
Lamin A splicing: changes lamin A minigene splicing in HeLa cells; HeLa LMNA splicing GFP/RFP minigene ratio, 48 h; Potency, µM (top dose mostly 46.1 µM), without a hit: top-dose ratio change, negative = inhibition, most hits filed as inhibitors; actives 0.01% (n = 200,000); AID 1487; active means well fitted inhibition curve with a large enough effect in the signal ratio, with a control signal flat, not every such curve was filed as active; inconclusive means small, poorly fitted or top-dose-only effect, or effect the other way, or a change in a side signal; the % refers to the signal ratio; further: potency means the concentration at half of the fitted maximal effect; on the % scale 0 is the no-effect control and ±100 the full control effect
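S3 HeLa stable clones carrying a lamin A-EGFP splicing minigene plus DsRed2 were seeded at 600 cells/well in Opti-MEM with 2% FBS, pin-dosed and incubated 48 h at 37°C. Acumen cytometry (488 nm) gave the GFP/RFP total-intensity ratio.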
HTT ATP protect: protects HTT-Q103 PC12 cells, measured by ATP | PC12 HTT-Q103 induced, cytoprotection, ATP luminescence, 40 h | Potency, µM (doses to about 56.4 µM), inactives show cytoprotection (ATP increase), usual class: activators | actives 0.14% (n = 230,000); further: potency means the concentration at half of the fitted maximal effect; % of control where 0% means no effect; nearly all actives have a fitted effect of over 45% in size
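Cells were plated at 1500 per well in phenol red-free DMEM with 5% equine and 5% calf serum. Tebufenozide (100 nM final) and compounds were added, then ATPlite reagent, and luminescence was read.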
NPSR antag: antagonists of human neuropeptide S receptor cAMP signaling. Potency, µM (series often up to 38.3 µM), for inactives: top-dose activity change, negative = inhibition, most hits filed as inhibitors. actives 1% (n = 220,000). CHO-NPSR cells, cAMP TR-FRET, antagonist mode. Q6W5P4; further: potency means the concentration at half of the fitted maximal effect; on the % scale 0 is the no-effect control and ±100 the full control effect; nearly all actives have a fitted effect of over 50% in size
IMPase Li cell: cell-permeable IMPase inhibitors with lithium potentiation. Potency, µM (doses to about 59.4 µM), for the others: at the top dose activity, negative = IMPase inhibition, hits mostly inhibitors. AID 1457. CHO-M1 cells, IP1 TR-FRET (IP-One), carbachol + lithium. actives 0.35% (n = 210,000);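 further: IP1 builds up when IMPase is blocked and the TR-FRET signal falls; potency means the concentration at half of the fitted maximal effect; plate controls were basal vehicle for no effect and high inhibitor control for full effect; nearly all actives have a fitted effect of over 50% in size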
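CHO cells stably expressing M1 receptor (2000/well, cultured 16–30 h) treated 30 min at 37C with compound plus low lithium. Cytosolic IP1 by TR-FRET (665/620 ratio and 620 channel) after 10 min lysis; AC50 by Hill fit.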
HTT aggregate: reduces HttQ103-GFP aggregates in PC12 cells; actives 1.1% (n = 220,000); PC12 HttQ103-GFP aggregates, Acumen cytometry, 40 h; Potency, µM (series often up to 46.1 µM), inactives show top-dose activity change, negative = inhibition, most hits filed as inhibitors; AID 1688; further: potency means the concentration at half of the fitted maximal effect; on the % scale 0 is the no-effect control and ±100 the full control effect; nearly all actives have a fitted effect of over 60% in size
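Using laser scanning cytometry, GFP-positive aggregates were counted after lysis of PC12 cells induced with 100 nM tebufenozide to express HTT exon 1 Q103–GFP. Compounds were tested in titration.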
An asterisk follows results filed as active; ? = inconclusive; / = no result shown; [ ] = dose if it differs, or a comment. Unless noted, the call rests on the fitted dose curve; in most records, active means well fitted curve in the direction sought with a large enough effect; inconclusive means small, poorly fitted or top-dose-only effect, or another doubt; inactive means no such curve, though single readings can be large; an effect the other way counts as inactive or inconclusive.

SMILES	IMPase cell inh	Lamin A splicing	HTT ATP protect	NPSR antag	IMPase Li cell	HTT aggregate
Cc1cccc(NC(=S)N=Nc2c(O)[nH]c3ccccc23)c1	/	?	/	-33%	-2%	4µM*
Cc1nc2c(-c3ccccc3)c(C)[nH]n2c(=O)c1Cc1ccccc1	/	?	-124%	-21%	4%	?
COCCCN1C(=O)C(=O)/C(=C(/O)c2ccc(OCC(C)C)cc2C)C1c1cccnc1 (stereo not given)	?	14%	22%[1.9 µM]	26%[46.1 µM]	?	-14%
Oc1ccc(CN2CCCCC2)c2cccnc12	10	?	-16%[1.9 µM]	-11%[46.1 µM]	10%	0%[1.84 µM]
CCCC(=O)NC(c1cccs1)c1cc(Cl)c2cccnc2c1O (stereo not given)	/	?	-35%[10 µM]	?	20%	-1%[9.22 µM]
Cc1cc2nc3c(=O)[nH]c(=O)nc-3n(C)c2cc1C=O	/	/	-348%	/	-13%	/
O=C(NCC1CCCO1)Nc1ccc2c(c1)OCO2 (stereo not given)	/	/	2%[10 µM]	-10%	1%	0%[9.22 µM]
N/C(=N\OC(=O)C(c1ccccc1)c1ccccc1)c1cccnc1	0	1%[0.0737 µM]	12%	-26%[46.1 µM]	6%[38.3 µM]	0.71µM*
NC([N-]/N=C/c1ccccn1)=[S]=[Fe].O=S(=O)(O)O	/	/	-16%[10 µM]	/	/	/
Cn1cc(Cl)c(-c2n[nH]c(=S)n2-c2ccccc2)n1	/	?	/	-30%	11µM*	2%
O=C(CCCCn1c(=O)c2ccccc2n(Cc2ccc(F)cc2)c1=O)NCc1ccco1	13	-13%	-80%[10 µM]	-20%[46.1 µM]	7%[38.3 µM]	1µM*
CCOc1ccc(S(=O)(=O)Nc2nc3ccccc3nc2Nc2ccc(OC)cc2)cc1	-2	/	/	/	/	/
Nc1c(C(=O)Nc2ccccc2F)sc2nc(Cc3ccccc3)cc(C(F)(F)F)c12	?	?	-49%	?	10µM*	-28%
S=c1[nH]ncn2c1cc1oc3ccccc3c12	/	/	/	10µM*	1.1µM*	9%
Cc1cc(C)c(NC(=S)NCCCSC2CCCCC2)c(C)c1	/	?	-43%	-39%	17%	11µM*
CC1CCCC(C)N1C(=O)c1cccc2c1-c1ccccc1/C2=N/O (stereo not given)	6	-15%	6%[1.9 µM]	-21%[46.1 µM]	9%	7.9µM*
O=C(Nc1cnn(C23CC4CC(CC(C4)C2)C3)c1)c1cnn2c(C(F)(F)F)cc(-c3ccco3)nc12	7	1%	9%[0.074 µM]	7.9µM*	45%[38.3 µM]	-20%
CCN1/C(=C/C=C/c2oc3ccc(-c4ccccc4)cc3[n+]2CC)Oc2ccc(-c3ccccc3)cc21	/	/	-94%[10 µM]	?	16%	0.35µM*
O=S(=O)(O)c1ccc(NN(c2c(O)ccc3ccccc23)S(=O)(=O)O)cc1	/	/	-5%[10 µM]	/	-4%	/
CC(C)=CCC/C(C)=C\COc1c2ccoc2cc2oc(=O)ccc12	7	/	-13%[1.9 µM]	/	31%	/
CCNc1ncc2nc(C)c(=O)n(C[C@H]3CCCO3)c2n1	/	-9%	?	/	-20%	/
Cc1cc(Nc2cccc(F)c2)nc(-c2ccccc2O)n1	5	?	-21%	?	17%[38.3 µM]	25µM*
CCCCNC(=S)N/N=C1\C(=O)c2cccc3cccc1c23	-12	5%	-2%[10 µM]	-24%[46.1 µM]	32%[38.3 µM]	5%
CC(Sc1cnc2ccccc2n1)C(=O)O (stereo not given)	?	-9%	-1%	?	13µM*	-7%
CN(C)c1ccc(N=Nc2ccccc2C(=O)OCC(=O)NCC2CCCCC2)cc1	/	?	5%[10 µM]	-49%	10%	-1%
O=C(Nc1ccc(Cl)c(Cl)c1)Nc1nnc(CSc2ccccc2)s1	/	?	26%[10 µM]	-40%	8%	2.8µM*
Cc1ccc2nc(-c3cccnc3)cc(C(=O)N3CCN(c4ccc([N+](=O)[O-])cc4)CC3)c2c1	/	7%[46 µM]	-9%[10 µM]	5µM*	8%	-6%
